Source: PubChem BioAssay
Active and inactive are the calls of the source. Unless noted, how the calls were made is not given here.

Assays:
[1] = A549 cell viability effects, profiling panel, calcein-AM fluorescence, 48 h, basal (AID 1162); conditions: higher = more signal; further: test concentration not given here
[2] = adipocyte viability effects, profiling panel, cell-based, 3T3-L1 adipocytes, calcein-AM fluorescence, 48 h, basal (AID 1163); conditions: 3T3-L1 adipocytes viability, higher = more signal; further: test concentration not given here
[3] = HepG2 cell viability effects, profiling panel, calcein-AM fluorescence, 48 h, basal (AID 1164); conditions: higher = more signal; further: test concentration not given here
[4] = MM1S cell viability effects, profiling panel, calcein-AM fluorescence, 48 h, basal (AID 1165); conditions: higher = more signal;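 further: viability of MM1S multiple myeloma cells under basal unstimulated conditions; test concentration not given here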
[5] = basal RPMI8226 viability, no added stimulus, profiling panel, cell-based, calcein-AM fluorescence, 48 h, PK04 Diversity Set (AID 1166); conditions: RPMI8226 myeloma viability, higher = more signal;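 further: cells grown under basal conditions without added stimulus; test concentration not given here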
[6] = basal HepG2 mitochondrial membrane potential changes, profiling panel, cell-based, JC-1 fluorescence, 24 h, 100 nL compound (AID 1167); conditions: higher = more signal; further: test concentration not given here
[7] = basal 3T3-L1 adipocyte mitochondrial potential changes, profiling panel, cell-based, JC-1 fluorescence, 3T3-L1 adipocytes, 24 h, 100 nL compound (AID 1168); conditions: JC-1 mitochondrial fluorescence, higher = more signal, called active from +8 up or from −8 down; further: test concentration not given here
[8] = basal RPMI8226 mitochondrial membrane potential changes, profiling panel, cell-based, JC-1 fluorescence, 24 h, 100 nL compound (AID 1169); conditions: RPMI8226 myeloma, JC-1 mitochondrial potential fluorescence, higher = more signal; further: test concentration not given here
[9] = basal MM1S mitochondrial membrane potential changes, profiling panel, cell-based, JC-1 fluorescence, 24 h, 100 nL compound (AID 1170); conditions: higher = more signal; further: test concentration not given here
[10] = A549 lung cancer cell viability effects, profiling panel, resazurin fluorescence, 24 h, PK04 Diversity Set (AID 1171); conditions: higher = more signal, called active from +8 up or from −8 down; further: test concentration not given here
[11] = HepG2 liver cancer cell viability effects, profiling panel, resazurin fluorescence, 24 h, PK04 Diversity Set (AID 1172); conditions: higher = more signal; further: test concentration not given here
[12] = basal S. cerevisiae growth modulation, no modifier, primary screen, OD600, strain BY4716, 24 h, basal condition (AID 1173); conditions: OD600, 24 h, higher = more signal, called active from +8 up or from −8 down
[13] = MM1S myeloma cell viability, profiling panel, resazurin fluorescence, basal, 24 h, PK04 Diversity Set (AID 1174); conditions: higher = more signal, called active from +8 up or from −8 down;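 further: MM1S multiple myeloma cell line; test concentration not given here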
[14] = biological target: Dihydroorotate dehydrogenase (quinone), mitochondrial (Plasmodium falciparum (isolate 3D7)) (UniProt Q08210); assay: PfDHODH enzyme inhibitors, primary screen, biochemical, C-terminal His tag, absorbance 600 nm (AID 1175); conditions: DCIP absorbance 600 nm, higher = more signal, called active from +8 up or from −8 down;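 further: recombinant parasite enzyme with a five histidine tag at its C terminus; test concentration not given here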
Chain of Dihydroorotate dehydrogenase (quinone), mitochondrial (Plasmodium falciparum (isolate 3D7)) (Q08210 whole entry, looked up): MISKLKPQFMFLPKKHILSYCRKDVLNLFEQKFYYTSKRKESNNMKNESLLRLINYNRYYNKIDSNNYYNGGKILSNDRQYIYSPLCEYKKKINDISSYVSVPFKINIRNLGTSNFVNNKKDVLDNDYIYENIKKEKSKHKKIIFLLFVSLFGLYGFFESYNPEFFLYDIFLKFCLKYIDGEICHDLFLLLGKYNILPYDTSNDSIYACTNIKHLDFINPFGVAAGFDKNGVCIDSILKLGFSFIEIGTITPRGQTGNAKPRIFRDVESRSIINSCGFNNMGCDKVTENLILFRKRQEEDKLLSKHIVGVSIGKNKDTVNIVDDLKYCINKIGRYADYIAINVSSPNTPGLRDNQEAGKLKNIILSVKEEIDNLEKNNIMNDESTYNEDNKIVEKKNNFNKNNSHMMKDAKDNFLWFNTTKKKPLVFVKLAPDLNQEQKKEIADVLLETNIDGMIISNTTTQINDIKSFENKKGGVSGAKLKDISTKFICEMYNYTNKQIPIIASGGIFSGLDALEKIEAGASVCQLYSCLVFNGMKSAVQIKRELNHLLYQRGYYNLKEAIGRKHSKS

[15] = P. aeruginosa biofilm formation inhibitors, primary screen, strain PAO1, LB-PBS medium, absorbance 600 nm (AID 1176); further: test concentration not given here; conditions: P. aeruginosa PAO1 growth/biofilm, A600, 12 h; higher = more signal
[16] = S. cerevisiae RM11-1a growth modifiers, primary screen, strain RM11-1a, OD600, basal, 24 h (AID 1177); conditions: OD600, 24 h, higher = more signal, called active from +8 up or from −8 down;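 further: cultures grown under basal conditions with no added stressor; test concentration not given here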
[17] = E. coli acrAB mutant growth effects, primary screen, E. coli filamentation inducers, strain DRC39, OD650, 24 h (AID 1178); conditions: higher = more signal, called active from +8 up or from −8 down;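 further: growth measured as culture turbidity by optical density at 650 nm; test concentration not given here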
[18] = E. coli acrAB mutant growth effects, primary screen, E. coli filamentation inducers, strain DRC39, OD650, 48 h (AID 1179);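 further: screen aims at cell division blockers that make cells filament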; conditions: E. coli DRC39 delta-acrAB growth, higher = more signal, called active from +8 up or from −8 down
[19] = RPMI8226 myeloma cell viability, profiling panel, resazurin fluorescence, basal, 24 h, PK04 Diversity Set (AID 1180); conditions: higher = more signal;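 further: RPMI8826 multiple myeloma cell line at 5000 cells per well; test concentration not given here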
[20] = biological target: E3 ubiquitin-protein ligase XIAP (Homo sapiens) (UniProt P98170); assay: XIAP binders, primary screen, biophysical, small-molecule microarray, fluorescence 635 nm (AID 1181); conditions: small-molecule microarray binding, higher = more signal;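 further: score merges 667 nm emission and signal to noise over triplicate slides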
Chain of E3 ubiquitin-protein ligase XIAP (Homo sapiens) (P98170 whole entry, looked up): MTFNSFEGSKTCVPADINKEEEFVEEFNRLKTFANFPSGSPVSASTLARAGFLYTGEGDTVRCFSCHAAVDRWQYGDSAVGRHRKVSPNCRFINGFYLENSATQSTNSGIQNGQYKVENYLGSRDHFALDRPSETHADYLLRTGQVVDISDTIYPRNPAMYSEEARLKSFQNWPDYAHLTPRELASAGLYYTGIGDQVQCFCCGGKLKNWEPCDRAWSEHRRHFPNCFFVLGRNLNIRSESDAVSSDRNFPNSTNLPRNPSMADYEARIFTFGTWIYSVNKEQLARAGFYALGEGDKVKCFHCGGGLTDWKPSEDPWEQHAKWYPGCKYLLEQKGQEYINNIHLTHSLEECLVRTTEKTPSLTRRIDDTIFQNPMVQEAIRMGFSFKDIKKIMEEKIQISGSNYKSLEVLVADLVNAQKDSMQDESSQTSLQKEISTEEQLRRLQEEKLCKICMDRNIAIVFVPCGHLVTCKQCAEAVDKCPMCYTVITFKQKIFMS

| Structure (SMILES) | z-score [1] | z-score [2] | z-score [3] | z-score [4] | z-score [5] | z-score [6] | z-score [7] | z-score [8] | z-score [9] | z-score [10] | z-score [11] | z-score [12] | z-score [13] | composite z-score [14] | z-score [15] | z-score [16] | z-score [17] | z-score [18] | z-score [19] | composite z-score [20] |
| --- | --- | --- | --- | --- | --- | --- | --- | --- | --- | --- | --- | --- | --- | --- | --- | --- | --- | --- | --- | --- |
| COc1cc(NN2C(C(O)c3cc(OC)c(OC)c(OC)c3)C=CC3C(=O)N(c4ccccc4)C(=O)C32)cc(OC)c1OC (stereo not given) | -0.94 | 0.641 | -0.455 | -0.881 | -0.373 | -0.132 | -0.768 (inactive) | -0.286 | -0.755 | -1.11 (inactive) | -1.95 | 0.585 (inactive) | -1.19 (inactive) | -1.42 (inactive) | 0.366 (inactive) | -0.147 (inactive) | -0.585 (inactive) | -0.511 (inactive) | -1.71 | 0.074 |
| COC(=O)[C@@]1(Cc2ccc(F)cc2)[C@H]2c3cc(C(=O)N(C)C)n(Cc4ccc(O)c(OC)c4)c3C[C@H]2CN1C(=O)c1ccccc1 | 0.511 | 0.997 | -0.269 | -0.0229 | -1.92 | 0.766 | -0.475 (inactive) | -0.379 | -1.63 | -0.88 (inactive) | -0.338 | 1.15 (inactive) | 0.0463 (inactive) | -0.764 (inactive) | 1.72 (inactive) | 0.301 (inactive) | 0.373 (inactive) | -1.35 (inactive) | -0.997 | 0.0812 |
| O=C1O[C@H](c2ccccc2)[C@H](c2ccccc2)N2[C@H]1[C@@H](C(=O)O)[C@]1(C(=O)Nc3ccc(C#CC4(O)CCCCCC4)cc31)[C@H]2c1ccc(O)cc1 | -0.167 | 0.685 | -0.714 | -0.217 | 0.265 | -0.482 | -0.559 (inactive) | -0.0905 | -0.705 | 0.976 (inactive) | 0.934 | -1.83 (inactive) | 1.36 (inactive) | -3.2 (inactive) | 0.734 (inactive) | -0.692 (inactive) | 0.451 (inactive) | -0.679 (inactive) | -0.0544 | -0.248 |
| Cc1c(NC(=O)/C(C#N)=C/c2ccccc2Cl)c(=O)n(-c2ccccc2)n1C | 1.62 | 0.228 | 1.02 | 0.867 | 1.52 | 0.771 | 1.14 (inactive) | -0.0416 | -1.04 | -0.357 (inactive) | 0.294 | -1.08 (inactive) | 0.242 (inactive) | -1.73 (inactive) | 0.543 (inactive) | -0.688 (inactive) | 1.17 (inactive) | 1.36 (inactive) | 0.0753 | 0.197 |
| C=C[C@H](C)[C@H](OC(=O)Nc1ccc(OC)cc1)c1ccc(OCCO)cc1 | 0.366 | -0.402 | 0.692 | -0.412 | -1.83 | -0.569 | 0.627 (inactive) | -0.0376 | 0.873 | -0.262 (inactive) | -0.178 | -5.91 (inactive) | 1.69 (inactive) | -0.285 (inactive) | 0.413 (inactive) | -0.354 (inactive) | 1.43 (inactive) | 0.465 (inactive) | 0.603 | 0.34 |
| C=C(COC)/C(=C/C[C@H](OC(C)=O)c1cccc(OCCO)c1)c1cnc2ccccc2c1 | 0.858 | 1.01 | 0.455 | -2.78 | -0.114 | 0.713 | -0.437 (inactive) | 0.23 | -0.0946 | 0.127 (inactive) | -0.0054 | 1.02 (inactive) | -0.496 (inactive) | -6.23 (inactive) | 0.0721 (inactive) | 1.56 (inactive) | -0.901 (inactive) | -0.856 (inactive) | -0.58 | -0.0749 |
| COC(=O)C1=CC(CCCO)=CC(c2ccc(CN3CCCC3)cc2)N(Cc2cc3c(cc2Br)OCO3)C=C1C(=O)OC (stereo not given) | -0.392 | 0.151 | 0.0308 | 0.0875 | 0.046 | 0.516 | -0.251 (inactive) | 0.144 | -0.0408 | 0.652 (inactive) | 0.3 | 0.0793 (inactive) | -0.119 (inactive) | 0.214 (inactive) | 0.214 (inactive) | 0.73 (inactive) | 0.463 (inactive) | 0.67 (inactive) | -0.0377 | -0.0102 |
| CCOC(=O)C[C@H]1[C@H](OC(=O)c2ccccc2-c2ccccc2)[C@@H](NC(=O)c2ccc3ccccc3n2)c2cc(OCCCO)ccc2N1C(=O)c1ccccc1 | 0.198 | 0.197 | 0.305 | -0.295 | -0.0468 | 0.549 | -0.178 (inactive) | -0.707 | 0.625 | 0.143 (inactive) | -0.412 | 1.16 (inactive) | -0.042 (inactive) | 0.742 (inactive) | -0.165 (inactive) | 1.01 (inactive) | -0.745 (inactive) | -0.916 (inactive) | 0.303 | 0.0153 |
| CCOC(=O)C[C@H]1[C@H](OC(=O)c2ccc(-c3ccccc3)cc2)[C@@H](NC(=O)CC(C)C)c2cc(OCCCO)ccc2N1C(=O)c1ccccc1 | -0.426 | -0.257 | -0.0915 | -1.17 | -0.672 | 1.32 | -0.679 (inactive) | 0.983 | 0.33 | -0.719 (inactive) | -0.6 | 1.28 (inactive) | -0.281 (inactive) | 0.88 (inactive) | 0.951 (inactive) | 0.964 (inactive) | -0.635 (inactive) | -0.776 (inactive) | -0.157 | -0.0559 |
